Values joined by “and” are separate entries in the source; they are usually repeats but may differ in a detail not shown here. Identical values can stand only once. Hit rate of the full screen: of about 5,500 compounds, about 2,000 (36%) were called active. Not shown: some 18% with an inconclusive outcome. No stated cut-off is given here; in the data, active means normalized growth mostly below about 0.91 (no sharp cut-off); inconclusive means no clear call, values can overlap the other calls; inactive means mostly above about 0.92. The list shows a part of the results.
Assay: chemical genetic growth profiling, strain panel (AID 1159580);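 further: tested at 20 µM; growth read once vehicle control cultures reached saturation at 30 °C; 1 = growth at the plate median or of vehicle wells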
Settings: S. cerevisiae deletion strains, growth OD

Measured: normalized growth

OC/C=C/c1ccc(O)c(O)c1
active: locus YGR252W, strain gcn5, stronger effect = lower value 1.24 [resistant] | locus YLR371W, strain rom2, stronger effect = lower value 0.86
inactive: locus YAL013W, strain DEP1, stronger effect = lower value 0.995 | locus YAL021C, strain ccr4, stronger effect = lower value 0.977 | locus YAL026C, strain drs2, stronger effect = lower value 1 | locus YAL030W, strain snc1, stronger effect = lower value 0.995 | locus YBL061C, strain skt5, stronger effect = lower value 0.996 | locus YBR009C, strain hhf1, stronger effect = lower value 0.994 | locus YBR021W, strain FUR4, stronger effect = lower value 1.03 | locus YBR023C, strain chs3, stronger effect = lower value 0.995 | locus YBR171W, strain sec66, stronger effect = lower value 1.01 | locus YBR229C, strain ROT2, stronger effect = lower value 1 | locus YBR231C, strain swc5, stronger effect = lower value 0.993 | locus YBR279W, strain paf1, stronger effect = lower value 0.996 | locus YCL011C, strain gbp2, stronger effect = lower value 0.994 | locus YCL016C, strain dcc1, stronger effect = lower value 0.995 | locus YCL029C, strain bik1, stronger effect = lower value 0.96 | locus YCL061C, strain MRC1, stronger effect = lower value 0.996 | locus YCL069W, strain vba3, stronger effect = lower value 0.992 | locus YCR088W, strain abp1, stronger effect = lower value 1.01 | locus YDL005C, strain med2, stronger effect = lower value 0.996 | locus YDL035C, strain GPR1, stronger effect = lower value 1.02 | locus YDL040C, strain nat1, stronger effect = lower value 0.988 | locus YDL074C, strain BRE1, stronger effect = lower value 0.945 | locus YDL101C, strain DUN1, stronger effect = lower value 0.991 | locus YDL134C, strain PPH21, stronger effect = lower value 1.05 | locus YDL185W, strain tfp1, stronger effect = lower value 0.953 | locus YDL192W, strain arf1, stronger effect = lower value 0.973 | locus YDR001C, strain nth1, stronger effect = lower value 0.994 | locus YDR069C, strain doa4, stronger effect = lower value 1.01 | locus YDR101C, strain arx1, stronger effect = lower value 0.962 | locus YDR137W, strain rgp1, stronger effect = lower value 0.968 | locus YDR159W, strain sac3, stronger effect = lower value 0.966 | locus YDR162C, strain NBP2, stronger effect = lower value 0.993 | locus YDR195W, strain ref2 0.951 | locus YDR297W, strain sur2, stronger effect = lower value 1 | locus YDR318W, strain mcm21, stronger effect = lower value 0.984 | locus YDR334W, strain swr1, stronger effect = lower value 0.991 | locus YDR335W, strain msn5, stronger effect = lower value 0.996 | locus YDR388W, stronger effect = lower value 0.98 | locus YDR392W, strain spt3, stronger effect = lower value 1.01 | locus YDR502C, strain sam2, stronger effect = lower value 0.993 | locus YEL003W, strain gim4, stronger effect = lower value 0.997 | locus YEL037C, strain rad23, stronger effect = lower value 1 | locus YEL061C, strain CIN8 (second series), stronger effect = lower value 0.991 | locus YEL061C, strain CIN8, stronger effect = lower value 0.978 | locus YER015W, strain faa2, stronger effect = lower value 1 | locus YER016W, strain bim1, stronger effect = lower value 0.992 | locus YER110C, stronger effect = lower value 0.954 | locus YER111C, strain swi4, stronger effect = lower value 1.01 | locus YER155C, strain BEM2 (second series), stronger effect = lower value 0.991 | locus YER155C, strain BEM2, stronger effect = lower value 0.987 | locus YER167W, strain BCK2, stronger effect = lower value 0.978 | locus YFR010W, strain ubp6, stronger effect = lower value 0.999 | locus YGL078C, strain dbp3, stronger effect = lower value 1.02 | locus YGL086W, strain mad1, stronger effect = lower value 0.937 | locus YGL167C, strain pmr1, stronger effect = lower value 1 | locus YGL173C, strain kem1, stronger effect = lower value 1.01 | locus YGL227W, strain vid30, stronger effect = lower value 1.01 | locus YGL240W, strain doc1, stronger effect = lower value 1.03 | locus YGL248W, strain PDE1, stronger effect = lower value 1.01 | locus YGL253W, strain hxk2, stronger effect = lower value 1.01 | locus YGR135W, strain pre9, stronger effect = lower value 1 | locus YHR013C, strain ard1, stronger effect = lower value 0.976 | locus YHR027C, strain rpn1, stronger effect = lower value 0.987 | locus YHR030C, strain SLT2, stronger effect = lower value 0.978 and 0.986 | locus YHR079C, strain IRE1 (second series), stronger effect = lower value 0.96 | locus YHR079C, strain IRE1, stronger effect = lower value 0.996 | locus YHR094C, strain hxt1, stronger effect = lower value 0.969 | locus YHR129C, strain ARP1, stronger effect = lower value 0.991 | locus YHR142W, strain chs7, stronger effect = lower value 1 | locus YHR200W, strain rpn10, stronger effect = lower value 0.966 | locus YIL066C, strain RNR3, stronger effect = lower value 0.996 | locus YIL073C, strain SPO22, stronger effect = lower value 0.912 | locus YIL125W, strain kgd1, stronger effect = lower value 0.98 | locus YIR030C, strain dcg1, stronger effect = lower value 0.969 | locus YJL092W, strain hpr5, stronger effect = lower value 0.995 | locus YJL095W, strain BCK1 (second series), stronger effect = lower value 1 | locus YJL095W, strain BCK1, stronger effect = lower value 1.02 and 0.999 | locus YJL115W, strain asf1, stronger effect = lower value 0.999 | locus YJL129C, strain trk1, stronger effect = lower value 0.994 | locus YJL134W, strain LCB3, stronger effect = lower value 0.986 | locus YJL154C, strain vps35, stronger effect = lower value 0.998 | locus YJL164C, strain tpk1, stronger effect = lower value 0.998 | locus YJL166W, strain qcr8, stronger effect = lower value 1 | locus YJL168C, strain set2, stronger effect = lower value 0.962 | locus YJL187C, strain SWE1 (second series), stronger effect = lower value 0.997 | locus YJL187C, strain SWE1, stronger effect = lower value 0.992 | locus YJR043C, strain POL32, stronger effect = lower value 1.02 | locus YJR066W, strain TOR1, stronger effect = lower value 0.946 | locus YJR075W, strain HOC1, stronger effect = lower value 0.984 | locus YKL009W, strain mrt4, stronger effect = lower value 1.01 | locus YKL068W, stronger effect = lower value 0.959 | locus YKL085W, strain MDH1 (second series), stronger effect = lower value 0.95 | locus YKL085W, strain MDH1, stronger effect = lower value 0.95 | locus YKL160W, strain elf1, stronger effect = lower value 1 | locus YKR001C, strain vps1, stronger effect = lower value 0.972 | locus YKR026C, strain gcn3, stronger effect = lower value 1 | locus YKR091W, strain srl3, stronger effect = lower value 1 | locus YLL001W, strain dnm1, stronger effect = lower value 0.989 | locus YLL026W, stronger effect = lower value 1 | locus YLL041C, strain sdh2, stronger effect = lower value 0.999 | locus YLR027C, strain aat2, stronger effect = lower value 0.988 | locus YLR039C, strain RIC1, stronger effect = lower value 0.938 | locus YLR058C, strain SHM2, stronger effect = lower value 0.996 | locus YLR102C, strain apc9, stronger effect = lower value 0.961 | locus YLR113W, strain HOG1, stronger effect = lower value 0.98 | locus YLR221C, strain rsa3, stronger effect = lower value 1 | locus YLR258W, strain gsy2, stronger effect = lower value 1.02 | locus YLR262C, strain YPT6 (second series), stronger effect = lower value 0.991 | locus YLR262C, strain YPT6, stronger effect = lower value 0.942 | locus YLR268W, strain sec22, stronger effect = lower value 0.96 | locus YLR320W, strain mms22, stronger effect = lower value 1 | locus YLR330W, strain CHS5, stronger effect = lower value 0.934 | locus YLR342W, strain FKS1 (second series), stronger effect = lower value 1.04 | locus YLR342W, strain FKS1, stronger effect = lower value 1.01 | locus YLR357W, strain rsc2, stronger effect = lower value 0.988 | locus YLR370C, strain arc18, stronger effect = lower value 0.993 | locus YLR384C, strain iki3, stronger effect = lower value 0.992 | locus YLR418C, strain cdc73, stronger effect = lower value 0.988 | locus YML016C, strain PPZ1, stronger effect = lower value 0.992 | locus YML032C, strain rad52, stronger effect = lower value 1.01 | locus YML120C, strain ndi1, stronger effect = lower value 0.992 | locus YML124C, strain tub3, stronger effect = lower value 0.96 | locus YMR058W, strain fet3, stronger effect = lower value 1.01 | locus YMR078C, strain ctf18, stronger effect = lower value 0.95 | locus YMR125W, strain sto1, stronger effect = lower value 0.995 | locus YMR129W, stronger effect = lower value 0.997 | locus YMR205C, strain PFK2, stronger effect = lower value 0.983 | locus YMR223W, strain ubp8, stronger effect = lower value 0.98 | locus YMR231W, strain pep5, stronger effect = lower value 0.979 | locus YMR263W, strain SAP30, stronger effect = lower value 0.989 | locus YMR307W, strain GAS1, stronger effect = lower value 1.09 | locus YNL067W, strain RPL9B, stronger effect = lower value 0.997 | locus YNL071W, strain lat1, stronger effect = lower value 0.993 | locus YNL128W, strain TEP1, stronger effect = lower value 0.966 | locus YNL153C, strain GIM3, stronger effect = lower value 0.999 | locus YNL183C, strain NPR1, stronger effect = lower value 0.963 | locus YNL209W, strain ssb2, stronger effect = lower value 0.991 | locus YNL233W, strain BNI4, stronger effect = lower value 0.994 | locus YNL248C, strain rpa49, stronger effect = lower value 1 | locus YNL250W, strain rad50, stronger effect = lower value 0.909 | locus YNL271C, strain bni1, stronger effect = lower value 0.963 | locus YNL298W, strain CLA4, stronger effect = lower value 0.991 | locus YNL307C, strain MCK1, stronger effect = lower value 0.953 | locus YNL322C, strain KRE1 (second series), stronger effect = lower value 1 | locus YNR049C, strain mso1, stronger effect = lower value 0.997 | locus YNR052C, strain pop2, stronger effect = lower value 0.98 | locus YOL012C, strain htz1 0.905 | locus YOL147C, strain pex11, stronger effect = lower value 0.963 | locus YOR001W, strain rrp6, stronger effect = lower value 1.01 | locus YOR061W, strain CKA2, stronger effect = lower value 0.995 | locus YOR069W, strain VPS5, stronger effect = lower value 0.986 | locus YOR070C, strain gyp1, stronger effect = lower value 0.985 | locus YOR080W, strain dia2, stronger effect = lower value 0.994 | locus YOR083W, strain WHI5, stronger effect = lower value 1 | locus YOR106W, strain vam3, stronger effect = lower value 1.01 | locus YOR136W, strain idh2, stronger effect = lower value 0.953 | locus YOR144C, strain elg1, stronger effect = lower value 0.971 | locus YOR184W, strain ser1, stronger effect = lower value 1.02 | locus YOR231W, strain MKK1, stronger effect = lower value 1 | locus YOR265W, strain rbl2, stronger effect = lower value 0.989 | locus YOR270C, strain vph1, stronger effect = lower value 0.994 | locus YOR290C, strain snf2, stronger effect = lower value 1.02 | locus YOR316C, strain cot1, stronger effect = lower value 0.957 | locus YPL051W, strain arl3, stronger effect = lower value 1.05 | locus YPL055C, strain LGE1, stronger effect = lower value 1 | locus YPL078C, strain atp4, stronger effect = lower value 0.994 | locus YPL106C, strain sse1, stronger effect = lower value 0.988 | locus YPL240C, strain hsp82, stronger effect = lower value 0.995 | locus YPL241C, strain CIN2, stronger effect = lower value 0.988 | locus YPL256C, strain CLN2, stronger effect = lower value 0.956 | locus YPR119W, strain clb2, stronger effect = lower value 0.946 | locus YPR141C, strain kar3, stronger effect = lower value 0.938 | locus YPR163C, strain tif3, stronger effect = lower value 0.973 | locus YPR167C, strain met16, stronger effect = lower value 0.967 | strain wtn01, stronger effect = lower value 0.949
